Results published in the supplement of paper PMC9023506.
Counter-ions that a name gives are not always drawn.

system: Danio rerio larvae (5 dpf); assay: optomotor response to fast red moving lines, difference vs DMSO (percentage points (treated minus DMSO)); higher = more of the behaviour than the DMSO vehicle control; conditions: 10 µM; exposure time: 3 h pre-incubation + 3 h imaging
Description: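 5-dpf wild-type zebrafish larvae were imaged in 96-well plates. They were treated with 190 Tocris FDA-approved drugs at 10 µM (1 µl/ml DMSO) for 3 h before and 3 h during imaging at 28.5 °C, 48 larvae per drug. Automated image analysis gave % time moving and optomotor responses. Values are drug group mean minus DMSO vehicle mean (n=844), in percentage points, for 10 behaviours.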

SMILES	optomotor response
CC(O)(CS(=O)(=O)c1ccc(F)cc1)C(=O)Nc1ccc(C#N)c(C(F)(F)F)c1 (stereo unspecified) [Bicalutamide]	-2.63
CC(C)C[C@H]1C(=O)N2CCC[C@H]2[C@]2(O)O[C@](NC(=O)[C@@H]3C=C4c5cccc6[nH]c(Br)c(c56)C[C@H]4N(C)C3)(C(C)C)C(=O)N12 [Bromocriptine mesylate]	-41.6
O=c1[nH]c2ccccc2n1C1CCN(CCCC(c2ccc(F)cc2)c2ccc(F)cc2)CC1 [Pimozide]	-34.3
COc1cc2c(cc1OC)C1CC(=O)C(CC(C)C)CN1CC2 (stereo unspecified) [Tetrabenazine]	-22.5
CN1C[C@H](C(=O)N[C@]2(C)O[C@@]3(O)[C@@H]4CCCN4C(=O)[C@H](Cc4ccccc4)N3C2=O)C[C@@H]2c3cccc4[nH]cc(c34)C[C@H]21 [Dihydroergotamine mesylate]	2.2
CC[C@@H](C(N)=O)N1CCCC1=O [Levetiracetam]	-4.73
C=C1C[C@@H]2[C@H](CC[C@]3(C)C(=O)CC[C@@H]23)[C@@]2(C)C=CC(=O)C=C12 [Exemestane]	5.64
CCN(C)C(=O)Oc1cccc([C@H](C)N(C)C)c1 [Rivastigmine tartrate]	-8.58
C=CCN1C[C@H](C(=O)N(CCCN(C)C)C(=O)NCC)C[C@@H]2c3cccc4[nH]cc(c34)C[C@H]21 [Cabergoline]	-23.2
N[C@@H]1C[C@H]1c1ccccc1 [Tranylcypromine hydrochloride]	11.9
COc1ccc(C(CN(C)C)C2(O)CCCCC2)cc1 (stereo unspecified) [Venlafaxine hydrochloride]	7.81
